The results in this text go back to the supplement of paper PMC10933113.

The structures appear in SMILES notation.

This assay concerns KeratinoSens (HaCaT ARE-luciferase) cells. The experiment in a line: Nrf2/ARE luciferase activation call in qHTS KeratinoSens assay (1 = active, 0 = inactive). On the technique in general: qHTS replaces the single test concentration by a dilution series.
`CCn1cc[n+](C)c1.O=S(=O)([O-])C(F)(F)F`: the “Nrf2/ARE luciferase activation call” value was “not active ARE inducer (skin sensitizer alert) (inactive)”.
`CCCC[n+]1ccccc1C.O=S(=O)([O-])C(F)(F)F`: the “Nrf2/ARE luciferase activation call” value was “not active ARE inducer (skin sensitizer alert) (inactive)”.
With `Cc1occc1C(=O)Nc1ccc(C(=O)N2CCC(F)(F)/C(=C\C(=O)N3CCC(N4CCCCC4)CC3)c3ccccc32)cc1.Cc1occc1C(=O)Nc1ccc(C(=O)N2CCC(F)(F)/C(=C\C(=O)N3CCC(N4CCCCC4)CC3)c3ccccc32)cc1.O=C(O)/C=C/C(=O)O`, the “Nrf2/ARE luciferase activation call” value was “not active ARE inducer (skin sensitizer alert) (inactive)”.
For the compound `CN(C)CCOc1ccccc1Cc1ccccc1.O=C(O)CC(O)(CC(=O)O)C(=O)O`, the “Nrf2/ARE luciferase activation call” value was “not active ARE inducer (skin sensitizer alert) (inactive)”.
Take `CC(C)(C)NC[C@H](O)COc1nsnc1N1CCOCC1.O=C(O)/C=C\C(=O)O`: the “Nrf2/ARE luciferase activation call” value was “not active ARE inducer (skin sensitizer alert) (inactive)”.
With `CO[C@@H]1COCC[C@@H]1[NH2+][C@@H]1CC[C@@](C(=O)N2CCc3ncc(C(F)(F)F)cc3C2)(C(C)C)C1.O=C([O-])CCC(=O)O`, the “Nrf2/ARE luciferase activation call” value is “not active ARE inducer (skin sensitizer alert) (inactive)”.
As to `CC[N+]1(C)CCCC1.O=S(=O)([O-])C(F)(F)F`, the “Nrf2/ARE luciferase activation call” value was “not active ARE inducer (skin sensitizer alert) (inactive)”.
Then `COc1cc(N)c(Cl)cc1C(=O)NC1CCN(Cc2ccccc2)CC1.O=C(O)/C=C\C(=O)O`, with “not active ARE inducer (skin sensitizer alert) (inactive)”; and `CCN(C(=O)c1cc(C)cc(OC[C@H](C)Nc2ccncc2)c1)C(C)C.Cc1ccc(S(=O)(=O)O)cc1`, with “not active ARE inducer (skin sensitizer alert) (inactive)”.
On to `CCOc1cc(N)c(Cl)cc1C(=O)NCC1CN(Cc2ccc(F)cc2)CCO1.O=C(O)CC(O)(CC(=O)O)C(=O)O` (stereo not given), for which the “Nrf2/ARE luciferase activation call” value was “not active ARE inducer (skin sensitizer alert) (inactive)”.
With `CCC(C(=O)OCCOCCN(CC)CC)c1ccccc1.O=C(O)CC(O)(CC(=O)O)C(=O)O` (stereo not given), the “Nrf2/ARE luciferase activation call” value is “not active ARE inducer (skin sensitizer alert) (inactive)”.
Then `C[NH+](C)CCC(c1ccccc1)c1cccc[nH+]1.O=C([O-])/C=C\C(=O)[O-]` (stereo not given), with “not active ARE inducer (skin sensitizer alert) (inactive)”; and `CN1CCC[C@@H]1CCO[C@](C)(c1ccccc1)c1ccc(Cl)cc1.O=C(O)/C=C/C(=O)O`, with “not active ARE inducer (skin sensitizer alert) (inactive)”.
On to `CCC[N+]1(C)CCCC1.O=S(=O)([O-])C(F)(F)F`, for which the “Nrf2/ARE luciferase activation call” value is “not active ARE inducer (skin sensitizer alert) (inactive)”.
Next, `CCCCCC[n+]1ccccc1.O=S(=O)([O-])C(F)(F)F`: “not active ARE inducer (skin sensitizer alert) (inactive)”.
